Only some compounds are listed: those with a hit (about 4.3% of all), similar ones and a draw of the others.
NadD inh – inhibitors of S. aureus NadD, primary screen, biochemical, colorimetric, uHTS; purified NadD enzyme, colorimetric absorbance read-out; 360,000 tested, 0.78% active; inhibition, % at 20 µM; Nicotinate-nucleotide adenylyltransferase NadD (Staphylococcus aureus N315); AID 602399, 2012; in the data active = inhibition above about 26%
rCAG RNA binder – binders of r(CAG) RNA repeats, primary screen, biochemical, fluorescence; AID 651821, 2012; r(CAG) RNA repeat, TO-PRO-1 dye displacement fluorescence; 370,000 tested, 1.3% active; inhibition, % at 3 µM;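 active = inhibition above the plate cutoff, the mean of all test compounds on that plate plus 3 SD, cut at about 35% in these data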;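 also: 0% = DMSO alone and 100% = 100 µM mitoxantrone as full dye displacement; higher means more dye released from RNA so lower well fluorescence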
GRIN3A LBD mod – binders of NR3A ligand-binding domain, primary screen, biophysical, differential scanning fluorimetry, uHTS; 340,000 tested, 2.5% active; NR3A LBD differential scanning fluorimetry, Tm shift; 0% = protein alone, 100% = glycine-bound protein; Tm shift relative to glycine control, % at 25 µM;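 active = melting temperature shift of at least 10% of the positive control shift, at one fixed dose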
FAS TE block – FAS thioesterase domain inhibitors, primary screen, biochemical, fluorescence intensity, uHTS; Fatty acid synthase (Homo sapiens), P49327; recombinant FAS-TE, OMFH fluorogenic substrate, fluorescence endpoint; inhibition, % at 15 µM; 360,000 tested, 0.67% active; AID 602261, 2012;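 active = compounds whose normalised, plate-corrected inhibition of enzyme fluorescence in the single-dose primary screen is 50% or more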;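 also: 0% = DMSO with enzyme and 100% = substrate without enzyme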
Active calls of the source: *; . = no result given.

SMILES | NadD inh | rCAG RNA binder | GRIN3A LBD mod | FAS TE block
CNc1oc(/C=C/c2cccc(OC)c2)nc1C#N | 0 | . | 23* | 4
COc1ccc(NC(=S)NNS(=O)(=O)c2ccc3ccccc3c2)c(OC)c1 | 9 | 14 | -1 | -2
Cc1onc(-c2ccccc2)c1C(=O)OCC(=O)Nc1ccc(OC(F)(F)F)cc1 | -8 | 2 | 12* | 36
CCOc1ccc(NC(=O)C(C)Oc2ccccc2C(=O)Nc2cccc(Cl)c2Cl)cc1 (centres undefined) | 1 | 1 | 12* | 28
O=C(N/N=C/c1c(Cl)[nH]c2ccccc12)c1ccc2c(c1)OCCO2 | 3 | 7 | 18* | 7
O=C(c1ccc(COc2ccc(Br)cc2)o1)N1N=C(C(F)F)CC1(O)C(F)F (centres undefined) | -5 | 4 | 19* | 42
S=C(Nc1ccc2nsnc2c1)NC1CCCCC1 | -5 | 2 | -5 | 7
O=C(Nc1ccc(Cl)cc1)Nc1cc([N+](=O)[O-])ccc1F | -3 | 1 | 3 | 2
CC(C)(C)c1ccc(NC(=O)CSc2nnc(-c3n[nH]c4ccccc34)o2)cc1 | 6 | 9 | 175* | -44
Cc1cccc(C)c1NS(=O)(=O)c1ccc(NC(=O)c2ccc(Cl)c([N+](=O)[O-])c2)cc1 | -1 | 11 | 19* | 45
COc1ccc(N2CCN(S(=O)(=O)c3ccc(C(=O)NCc4ccco4)cc3)CC2)cc1 | 7 | -2 | 28* | 0
O=C(Nc1nc(-c2ccco2)c(-c2ccco2)s1)C1CC(=O)N(c2ccc3c(c2)OCCO3)C1 (centres undefined) | 72* | 30 | -5 | 10
COC(=O)C1=C(C)N(C)C(=NCc2cccc(C(F)(F)F)c2)NC1c1ccc(F)cc1 (centres undefined) | . | 8 | . | .
CC(C)CCOCC(O)CCC(=O)NNC(=S)Nc1ccccc1 (centres undefined) | 2 | -2 | 0 | -8
C=CCOc1c(Br)cc(/C=C2\SC(=Nc3ccccc3)NC2=O)cc1OC | 21 | 16 | 2 | 8
COCCSc1ncccc1-c1nc2ccccc2[nH]1 | . | 5 | . | .
CN=C(Nc1cc(Cl)ccc1Cl)SC1CC(=O)N(c2ccc(C(=O)OC)cc2)C1=O (centres undefined) | -7 | 0 | 14* | 10
Cc1cc(NS(=O)(=O)c2ccc(NC(=S)NC(=O)c3ccccc3)cc2)no1 | -3 | 26 | -5 | -11
COc1ccc(/C=N/Nc2nonc2N)cc1 | -1 | 1 | 17* | -5
Cc1ccc(NC(=O)Nc2ccc3c(c2)[C@]2(CC(=O)N(CC(C)C)C2c2ccccc2)C(=O)N3C)cc1Cl (some centres undefined) | . | 8 | . | .
O=C1CC(SC2=NCCS2)C(=O)N1c1ccc(Cl)cc1 (centres undefined) | -1 | 0 | 24* | -4
COc1cccc(NC(=O)CN(C)C(=O)CN2C(=O)NC3(CCCC3)C2=O)c1 | -1 | -3 | 14* | -7
COc1cccc(NC(=O)C(Sc2nnc(Nc3ccccc3C)s2)c2ccccc2)c1 (centres undefined) | 12 | 10 | 11* | 21
O=C(N[C@H](C(=O)N1CCC[C@H]1C(=O)NC1CCCC1)c1ccccc1)C1CC1 | . | 2 | . | .
Cc1nc2ccc(NC(=O)c3cc(Cl)ccc3F)cc2c(=O)[nH]1 | . | 1 | . | .
SMILES | NadD inh | rCAG RNA binder | GRIN3A LBD mod | FAS TE block
COc1ccccc1CCn1cnc(-c2cccc(Cl)c2)c1CC(C)C | . | -1 | . | .
Cc1ccc(C(=O)n2ccc3ccc(-c4ccc5ccn(Cc6ccccc6)c5c4)cc32)cc1 | . | 15 | . | .
Cc1oc(-c2ccccc2)cc1C(=O)Nc1ccc2ccccc2c1 | 2 | 3 | 15* | 6
Cc1snc(S(=O)(=O)/C(C#N)=N\Nc2ccccc2)c1C#N | -3 | 15 | 3 | 1
CC(C)CN1C(=O)C[C@]2(C(=O)N(C)c3ccc(NC(=O)c4cc(F)ccc4F)cc32)C1c1ccccc1 (some centres undefined) | . | 0 | . | .
Cc1ccc(N2C(=O)N(CC(=O)c3cc(C)ccc3C)C(=O)C2C)cc1 (centres undefined) | -8 | -5 | 13* | 18
CC(C)Cn1c(O)c(/C=C2\C=NN=C2c2ccccc2)sc1=S | 3 | 13 | 30* | -38

Assay outcomes as filed in PubChem.
